For 39 sequences, PBM binding z-score results are on record in the supplement of paper PMC6555819.

In the first experiment the test system is RARg homodimer (NR concentration 270 nM). Put plainly: PBM binding z-score (relative to random genomic background probes); higher = stronger binding; sequences stand for … in GC…GCGATTGACAGCGTAGAATGAAGG
Summed up:
(§1)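 Probes were double-stranded and carried 34-nt variable regions with direct-repeat seeds, single-nucleotide variants, half-site ablations and random human genomic background sequences, printed on custom Agilent 4×180K protein-binding microarrays. Arrays were incubated 1 h with ligand-free nuclear receptor dimers in PBS pH 7.4, 2% milk, 0.02% Triton X-100, 1 mM DTT, 0.2 mg/mL BSA and 0.4 mg/ml salmon testes DNA. Antibodies against each partner (one per run) detected binding, and scanned fluorescence was regression-normalized. Binding z-scores use the random background probes as reference.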
As to GATACAGGCTCAGCTAGAGGCCAGAGTATGGAAA, the PBM binding z-score is -0.0931.
The same measure, in the same setting: with ACTTACGGGTCAACGAGGTTATGGCACGCGTATA the figure was 5.68; with TCTTGTAGATCAATAGAGGTGAAGAAAGTGCGCT, 0.434.
In turn, CGAACTAGGTCATTGACAGAACAGTGAATAGTAA displayed a PBM binding z-score of 4.15.
As to TCTAGTTAGTCACGGAGGTCACACACGACGGGTA, the PBM binding z-score is 3.44.
With CCTGCTAGGTCATGGCCAGCTAATCTACAGTATG, the PBM binding z-score was determined as 4.02.
For the sequence ATCTCAAGGTAACCAAGTTCAGTGAATGCCGAAC, the PBM binding z-score turned out to be 1.06.
Still for that read-out and setting: to CCTAGCAGGCTAATCTGGGTCACTCAAGGCTTGA belongs 0.769.
Regarding CCTACCGGGCCAAAGGTCATTGATTCCAATGCTC, the PBM binding z-score was 4.58.
On the same count and under the same terms, with TCTAGTTGGTCACGGATGTCACACACGACGGGTA the figure was 1.91; with CAAACTAGGTCAAAGCTCAAAGTCGAGCCAACCA, 4.25; with TGAATGAGGATATAAGATCAGGGAACGTTGCAAA, 0.402.
For TCTCGGAGGACACGAATGGTCAGAGCTCGACATC, the PBM binding z-score came out at 1.29.
Still for that read-out and setting: to CCTACTGGGCCAAAAAGGTCATCGATGCCGATAA belongs 4.77.
On the same count and under the same terms, to ATCTCTAGGTAACAAGTTCTGTGAAAGAGAGGAC belongs 0.579; to CGTACAAGGTCAATGCTAGGTCAGTGAAAGCATT, 7.1; to ACTCGAAGGACAAAGGTCAGAGCTACGCCAGTGA, 4.94.
Still for that read-out and setting: to CCTGCTAGGTCAATGGCCAGCTAAAGCAGCTCGC belongs 3.65; to TCTAGCAGGCCAGAGGGTCGCTCAAGAGGTACGG, 0.0431; to ATACCGAGGTGATCGTGAGGTCGTTGATACTAAC, 0.682.
Consider CGTGCTAGGTCATGGTCAGCTAATCTACAGTATG, for which the PBM binding z-score was determined as 4.74.
The same measure, in the same setting: with CGAACGAGGGCATGTGTTGATAGCAAATGCCGAT the figure was 1.7.
In the case of CCTAGCAGGCCAATCTGGGGCACTCAAGGCTTGA, the PBM binding z-score came to 0.0351.
CCGACTGGGGCAGAAGGGTTACCATACCATCCGG had a PBM binding z-score of 0.787.
ATCTCTAGGTAAAGATAGTTCAGTGGATGCAAAT yielded a PBM binding z-score of 0.785.
The same measure, in the same setting: to CGAATTAGGTCATTGACAGGACAGTGAATAGTAA belongs 4.22; to GTACCAAGGTGAATACGTCGTTGATGAGTAGGCG, 0.692.
The same measure, in the same setting: to ATATGTAGGTTACATCCGGGTGATTCAGGCTATG belongs 1.11.
In turn, CCTAGTTGGTCTGGAGGTCACACACCGGATATGA came in with a PBM binding z-score of 3.84.
On the same count and under the same terms, to AACGAAAGGTCGAGGTGAGTATAGAGAAAGGGAA belongs 4.73.
The sequence CGAACTAGGTCAAGGACAGTGGATCTCCGCACGC returned a PBM binding z-score of 4.5.
In turn, ATTACAGGGTCATCGTAGGCCAGAGTACGCACAG displayed a PBM binding z-score of 5.41.
Sequence ATCGAAAGGTAGACGAGGTGAGTATACACCGTTT came in with a PBM binding z-score of 0.758.
Take TTACCAAGGTGAAGGTCGTTGAACCCTCTGTAGA: the PBM binding z-score came to 1.52.
Still for that read-out and setting: to CCTCGGAGGACAGCAGGTCAGAGCTGTCCGCTTT belongs 1.91; to TCTATTACTTGATTAGGGCAACCGAAACAGCGGA, 0.616.
On the same count and under the same terms, to AGAAGGAGGTTACCAAAGATCAGGGAAACGCTTG belongs 1.54; to CGTCACAGTTCAACTAAGGTAACGTAAAGCACGC, 3.37; to GCTAGTAGGCCATTTGGGTCACTCAATGACGGGC, 1.33.

In the next experiment the test system is RXRa DBDmut IVT, anti-RXR (DBD mutation: RXRa K156A/R161A, NR concentration 90 nM). The experiment is described as above. Summed up:
as §1
GATACAGGCTCAGCTAGAGGCCAGAGTATGGAAA came in with a PBM binding z-score of -0.906.
Same read-out and setting: to ACTTACGGGTCAACGAGGTTATGGCACGCGTATA belongs 2.65; to TCTTGTAGATCAATAGAGGTGAAGAAAGTGCGCT, 0.561.
Regarding CGAACTAGGTCATTGACAGAACAGTGAATAGTAA, the PBM binding z-score turned out to be 2.74.
In turn, TCTAGTTAGTCACGGAGGTCACACACGACGGGTA came in with a PBM binding z-score of 1.24.
The sequence CCTGCTAGGTCATGGCCAGCTAATCTACAGTATG returned a PBM binding z-score of 1.3.
Same read-out and setting: to ATCTCAAGGTAACCAAGTTCAGTGAATGCCGAAC belongs 1.01.
Sequence CCTAGCAGGCTAATCTGGGTCACTCAAGGCTTGA yielded a PBM binding z-score of 0.246.
CCTACCGGGCCAAAGGTCATTGATTCCAATGCTC registered a PBM binding z-score of 0.593.
Take TCTAGTTGGTCACGGATGTCACACACGACGGGTA: the PBM binding z-score came to 0.683.
Same read-out and setting: to CAAACTAGGTCAAAGCTCAAAGTCGAGCCAACCA belongs 1.91; to TGAATGAGGATATAAGATCAGGGAACGTTGCAAA, -0.562; to TCTCGGAGGACACGAATGGTCAGAGCTCGACATC, 0.733.
Turning to CCTACTGGGCCAAAAAGGTCATCGATGCCGATAA, the PBM binding z-score worked out at 0.518.
Turning to ATCTCTAGGTAACAAGTTCTGTGAAAGAGAGGAC, the PBM binding z-score came to 0.302.
CGTACAAGGTCAATGCTAGGTCAGTGAAAGCATT came in with a PBM binding z-score of 3.82.
On to ACTCGAAGGACAAAGGTCAGAGCTACGCCAGTGA, for which the PBM binding z-score worked out at 0.729.
Same read-out and setting: to CCTGCTAGGTCAATGGCCAGCTAAAGCAGCTCGC belongs 1.05.
The same measure, in the same setting: with TCTAGCAGGCCAGAGGGTCGCTCAAGAGGTACGG the figure was -0.342; with ATACCGAGGTGATCGTGAGGTCGTTGATACTAAC, 0.849.
CGTGCTAGGTCATGGTCAGCTAATCTACAGTATG: the PBM binding z-score was determined as 1.87.
Still for that read-out and setting: with CGAACGAGGGCATGTGTTGATAGCAAATGCCGAT the figure was 2.64; with CCTAGCAGGCCAATCTGGGGCACTCAAGGCTTGA, -0.585.
Still for that read-out and setting: to CCGACTGGGGCAGAAGGGTTACCATACCATCCGG belongs -1.36; to ATCTCTAGGTAAAGATAGTTCAGTGGATGCAAAT, -0.122.
As for CGAATTAGGTCATTGACAGGACAGTGAATAGTAA, the PBM binding z-score came out at 2.69.
The sequence GTACCAAGGTGAATACGTCGTTGATGAGTAGGCG came in with a PBM binding z-score of -0.417.
Still for that read-out and setting: with ATATGTAGGTTACATCCGGGTGATTCAGGCTATG the figure was 0.378; with CCTAGTTGGTCTGGAGGTCACACACCGGATATGA, 0.895.
The same measure, in the same setting: to AACGAAAGGTCGAGGTGAGTATAGAGAAAGGGAA belongs 0.969; to CGAACTAGGTCAAGGACAGTGGATCTCCGCACGC, 1.34; to ATTACAGGGTCATCGTAGGCCAGAGTACGCACAG, 3.6.
ATCGAAAGGTAGACGAGGTGAGTATACACCGTTT displayed a PBM binding z-score of -0.531.
Regarding TTACCAAGGTGAAGGTCGTTGAACCCTCTGTAGA, the PBM binding z-score turned out to be 0.243.
Sequence CCTCGGAGGACAGCAGGTCAGAGCTGTCCGCTTT yielded a PBM binding z-score of -0.0565.
For TCTATTACTTGATTAGGGCAACCGAAACAGCGGA, the PBM binding z-score is 1.1.
AGAAGGAGGTTACCAAAGATCAGGGAAACGCTTG yielded a PBM binding z-score of -0.25.
On the same count and under the same terms, with CGTCACAGTTCAACTAAGGTAACGTAAAGCACGC the figure was 3.38; with GCTAGTAGGCCATTTGGGTCACTCAATGACGGGC, 0.0324.
